From PubChem BioAssay
Shown are actives, neighbours in structure and some others; about 3.3% of the full set was active somewhere.
Gli-Sufu antag – Gli-Sufu pathway antagonists, primary screen, luciferase luminescence, Sufu-KO-LIGHT cells, uHTS; inhibition, % at 5 µM; hit rate 0.74% among 340,000; Sufu-KO-LIGHT fibroblasts, Gli luciferase reporter luminescence;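 active means inhibition above about 55%, limit read from the data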
697 NFkB inh – inhibitors of PMA/ionomycin-induced NF-kB reporter, 697 cells, primary screen, B-cell NF-kB inhibitor project, cell-based, luminescence, uHTS | 697 B-cell NF-kB luciferase reporter, 16 h | AID 435022, 2010 | hit rate 0.33% among 330,000 | inhibition, % at 4 µM; in the data active means inhibition above about 35%
Jurkat NFkB inh – inhibitors of induced NF-kB luciferase reporter, primary screen, TCR NF-kB activation inhibitor project, cell-based, luminescence, uHTS. inhibition, % at 4 µM. AID 435003, 2010. hit rate 0.53% among 330,000. Jurkat, PMA/ionomycin-induced NF-kB luciferase reporter; in the data active means inhibition above about 50%
SMARCA2 activ – SMARCA2 (BRM) function activators, primary screen, cell-based, luminescence, high throughput; activation, % at 9.1 µM; MG213 cells, MMTV-luciferase reporter, dexamethasone, overnight; hit rate 1% among 370,000; in the data active means activation above about 7.8%
esBAF inh – Bmi1 luciferase reporter increase in mESCs, primary screen, esBAF inhibitor project, mouse ES cells, Bmi1 luciferase knock-in, single point; 24 h; 100% = twice the neutral-well signal; reporter increase, % at 12.5 µM; hit rate 2% among 350,000; AID 602393, 2012; in the data active means activation above about 40%;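 further: a rise in the Bmi1 reporter signal indicates esBAF inhibition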
Of the large screens only hits and unclear results are named; the others gave an inactive call.

O=C1C=C(c2ccc(-c3ccccc3)cc2)C[C@@H](c2ccc(F)cc2)C1	none
Cc1cc(C)cc(C(=O)OCC(=O)NCc2cccs2)c1	none (no result: esBAF inh)
CCOC(=O)CSc1nc2cc(C)cc(C)c2cc1C#N	none
O=C(CCCN1C(=O)/C(=C\c2ccccc2)SC1=S)Nc1ccc(O)cc1	none (no result: esBAF inh)
CN(CC(=O)Nc1ccc(F)cc1)C(=O)COC(=O)c1cccc(N(C)C)c1	esBAF inh 47.9
Cc1ccc(NC(=O)CC2Nc3ccccc3NC2=O)cc1Cl (stereo not given)	none (no result: 697 NFkB inh, Jurkat NFkB inh)
CC(=O)c1c(C)[nH]c(C(=O)CSc2ccc(F)cc2)c1C	none (no result: esBAF inh)
Cc1cccn2c(=O)c3cc(C(=O)NC4CCCCC4)c(=N)n(Cc4ccccc4)c3nc12	none
CCCCNC(=O)c1nnn(-c2ccccc2)c1N	esBAF inh 43
CO[C@H]1CN(C)C(=O)c2ccc(NC(=O)C3CC3)cc2OC[C@H](C)N(C(=O)c2ccccc2F)C[C@@H]1C	none (no result: Gli-Sufu antag, 697 NFkB inh, Jurkat NFkB inh, SMARCA2 activ)
COc1ccc(CCNC(=O)C2CCN(S(=O)(=O)N3CCCCCC3)CC2)cc1OC	none
COc1ccccc1C(=O)N1C[C@H]2[C@@H](c3ccccc31)[C@@H](CO)N2Cc1ccc(F)cc1	none (no result: Gli-Sufu antag, 697 NFkB inh, Jurkat NFkB inh, SMARCA2 activ)
O=C(CSc1ccc(F)cc1)Nc1ccc(C2SCCS2)cc1	esBAF inh 45
O=c1c(-c2ccc(F)cc2)coc2c3c(ccc12)OCCO3	esBAF inh 52
Clc1ccc(-c2nnc(-c3ccc4ccccc4c3)o2)cc1	esBAF inh inconclusive (no result: 697 NFkB inh, Jurkat NFkB inh)
CC1=NN(C(N)=S)C(=O)C1N=Nc1cccc(Cl)c1C (stereo not given)	esBAF inh 51
CCN(CCn1cccn1)C(=O)c1cc(COc2ccccc2SC)on1	none (no result: esBAF inh)
CS(=O)(=O)Nc1ccc2c(c1)[C@@H]1C[C@@H](CC(=O)NCC3CC3)O[C@H](CO)[C@@H]1O2	none (no result: Gli-Sufu antag, 697 NFkB inh, Jurkat NFkB inh, SMARCA2 activ)
CNC[C@@H]1OCCCC[C@H](C)Oc2ccc(NC(=O)NC3CCCCC3)cc2C(=O)N([C@@H](C)CO)C[C@H]1C	none (no result: Gli-Sufu antag, 697 NFkB inh, Jurkat NFkB inh, SMARCA2 activ)
COc1ccccc1CC(=O)Nc1ccc2c(c1)OC1(CCCC1)O2	esBAF inh 52
O=C(Nc1ccc(C(=O)Oc2ccccc2)c(O)c1)c1ccco1	esBAF inh 57
O=C(NCc1cccs1)c1ccncc1	none
Cc1cccc(C(=O)Nc2sc3c(c2C(=O)O)CCC3)c1	esBAF inh inconclusive
COc1ccc(NC(=O)Nc2ccc3c(c2)[C@@H]2C[C@@H](CC(=O)NCC4CC4)O[C@H](CO)[C@@H]2O3)cc1	none (no result: Gli-Sufu antag, 697 NFkB inh, Jurkat NFkB inh, SMARCA2 activ)
Brc1ccc(-c2noc(CCc3ccccc3)n2)o1	esBAF inh 50
CCC1(C)N=C(c2ccc3c(c2)OCO3)CC(c2ccccc2O)N1 (stereo not given)	esBAF inh 46.0
CC(CC(=O)Nc1ccc2c(c1)OCCO2)c1ccccc1 (stereo not given)	esBAF inh 55
CCCCC(=O)NC(=S)Nc1cccc(C(=O)O)c1	esBAF inh 44
CCOc1ccc(C2C(C(=O)c3ccco3)=C(O)C(=O)N2CCCn2ccnc2)cc1 (stereo not given)	esBAF inh 53.8 (no result: 697 NFkB inh, Jurkat NFkB inh)
O=C(CSc1ccc2c(c1)OCCO2)Nc1ccc2c(c1)OCO2	none (no result: SMARCA2 activ)
CCOC(=O)C(C)Sc1nnc(-c2c[nH]c3ccccc23)n1C (stereo not given)	none
CCCCN1C(=O)/C(=C/C=C2\Oc3ccccc3N2CC)SC1=S	none (no result: 697 NFkB inh, Jurkat NFkB inh)
Cc1ccc(S(=O)(=O)NCC[C@H]2CC[C@@H](NC(=O)CCN3CCCCC3)[C@@H](CO)O2)cc1	none (no result: Gli-Sufu antag, 697 NFkB inh, Jurkat NFkB inh, SMARCA2 activ)
O=[N+]([O-])c1ncccc1OCc1ccc(Cl)c(Cl)c1	esBAF inh 66.6
CCn1ccnc1CN(C)C(=O)c1cc(COc2ccccc2SC)on1	esBAF inh 59.3
CSc1ccccc1OCc1cc(C(=O)NCc2cccc(C)n2)no1	esBAF inh 77.9
